From PubChem BioAssay (NCATS)
Records with an inconclusive call do not appear. A call without a number means that no potency is given here. Active and inactive are the calls of the source. Calls come from the whole dose curve; as a rule, active = well fitted inhibition curve with a large enough effect; inconclusive = small, poorly fitted or top-dose-only effect; inactive = flat fitted curve, though single readings scatter.

Legend:
[1] = P-glycoprotein substrates identified in KB-8-5-11 adenocarcinoma cell line, qHTS therapeutic library screen (AID 1346987)
Method in brief: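 P-gp-mediated resistance screen: KB-8-5-11 cells treated 72 h with compounds in dose-response. CellTiter-Glo viability.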

[2] = target: Glutathione peroxidase 1 (Homo sapiens) (UniProt P07203); experiment: Primary qHTS Assay for Inhibitors of Recombinant Selenoprotein Glutathione Peroxidase 1 (GPX1) (AID 1845191)
Sequence of Glutathione peroxidase 1 (Homo sapiens) (P07203 whole entry, looked up): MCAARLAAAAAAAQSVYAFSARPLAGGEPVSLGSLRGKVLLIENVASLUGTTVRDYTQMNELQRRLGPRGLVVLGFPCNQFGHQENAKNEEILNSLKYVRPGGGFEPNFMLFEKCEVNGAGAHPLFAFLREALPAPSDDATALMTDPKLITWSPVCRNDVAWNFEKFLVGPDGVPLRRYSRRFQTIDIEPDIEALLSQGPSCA
Method in brief: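 Recombinant GPX1 (10 nM final) was preincubated with compound for 30 min at room temperature, then reacted with 1 mM GSH, 0.5 mM CHP, 0.5 mM NADPH and 100 nM glutathione reductase; NADPH fluorescence (340/450 nm) was read at 0 and 15 min.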
Note: nearly all actives have a fitted effect of over 65% in size.

## O=C1NCCCc2c1oc1ccc(O)cc21
[1]
  Potency: inactive
[2]
  Potency: inactive
